# Measured values as given in PubChem BioAssay (NCATS).
# Where “and” joins values, the source holds several entries; their conditions need not be identical. Equal values may be shown once. Inconclusive results are not listed. Where a call stands in place of a potency, no number is given. Unmarked numbers belong to inactive results. Calls of active or inactive are those of the source. Calls come from the whole dose curve; as a rule, active = well fitted inhibition curve with a large enough effect; inconclusive = small, poorly fitted or top-dose-only effect; inactive = flat fitted curve, though single readings scatter.
# Tests used:
# P93_24 = experiment: qHTS profiling for inhibitors of Plasmodium falciparum proliferation (AID 504749); details: P. falciparum in erythrocytes, SYBR Green DNA, 72 h; series mostly up to 28.7 µM
# Method in brief: (§1)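 SYBR Green fluorescence of parasite DNA, read after lysis and overnight dark incubation, measured growth over 72 h in erythrocyte culture at 0.3% parasitemia and 2.5% hematocrit. Data normalised to DMSO and 0.29 uM artemisinin, with plate-drift correction.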
# P94_40 = experiment: as above; details: P. falciparum in erythrocytes, SYBR Green DNA, 72 h; series mostly up to 28.7 µM
# Method in brief: as §1
# PC15 = experiment: as above; details: P. falciparum in erythrocytes, SYBR Green DNA, 72 h; series mostly up to 28.7 µM
# Method in brief: as §1
# PC49 = experiment: as above; details: P. falciparum in erythrocytes, SYBR Green DNA, 72 h; series mostly up to 28.7 µM
# Method in brief: as §1
# TAB109 = experiment: as above; details: P. falciparum in erythrocytes, SYBR Green DNA, 72 h; series mostly up to 28.7 µM
# Method in brief: as §1
# TAB113 = experiment: as above; details: P. falciparum in erythrocytes, SYBR Green DNA, 72 h; series mostly up to 28.7 µM
# Method in brief: as §1
# TAB165 = experiment: as above; details: P. falciparum in erythrocytes, SYBR Green DNA, 72 h; series mostly up to 28.7 µM
# Method in brief: as §1
# W2 = experiment: as above; details: P. falciparum in erythrocytes, SYBR Green DNA, 72 h; series mostly up to 28.7 µM
# Method in brief: as §1
# CRL-7250 = normal cell line; experiment: Cytotoxic Profiling of Annotated Libraries Using Quantitative High-Throughput Screening (AID 1296008); details: Five cell lines viability, CellTiter-Glo ATP luminescence, 48-72 h; max response: hits give low values
# Method in brief: (§2)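 Cytotoxicity was measured as CellTiter-Glo ATP luminescence, read after 10 min at room temperature. Compound treatment of the cells lasted 48 or 72 hr at 37 degrees Celsius in a qHTS format.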
# HEK293 = experiment: as above; details: Five cell lines viability, CellTiter-Glo ATP luminescence, 48-72 h; max response: hits give low values
# Method in brief: as §2
# HaCat [1] = experiment: as above; details: Five cell lines viability, CellTiter-Glo ATP luminescence, 48-72 h; max response: hits give low values
# Method in brief: as §2
# KB-3-1 = experiment: as above; details: Five cell lines viability, CellTiter-Glo ATP luminescence, 48-72 h; max response: hits give low values
# Method in brief: as §2
# NIH3T3 = experiment: as above; details: Five cell lines viability, CellTiter-Glo ATP luminescence, 48-72 h; max response: hits give low values
# Method in brief: as §2
# MCC-13 = experiment: qHTS assay to identify novel small-molecules to repurpose for Merkel cell carcinoma treatment (AID 1296009); details: MCC and control cell lines, CellTiter-Glo viability, 72 h; series mostly up to 46 µM
# Method in brief: (§3)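 Cell viability, measured as CellTiter-Glo luminescence, was normalized between DMSO and no-cell wells. The cells had been exposed to 8- or 11-point compound dilutions for 72 hr at 37 degree celsius.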
# MCC-26 = experiment: as above; details: MCC and control cell lines, CellTiter-Glo viability, 72 h; series mostly up to 46 µM
# Method in brief: as §3
# PC26 = experiment: qHTS profiling for inhibitors of Plasmodium falciparum proliferation (AID 504749); details: P. falciparum in erythrocytes, SYBR Green DNA, 72 h; series mostly up to 28.7 µM
# Method in brief: as §1
# HACAT [2] = experiment: qHTS assay to identify novel small-molecules to repurpose for Merkel cell carcinoma treatment (AID 1296009); details: MCC and control cell lines, CellTiter-Glo viability, 72 h; series mostly up to 44.8 µM
# Method in brief: as §3
# PAD = experiment: qHTS profiling for inhibitors of Plasmodium falciparum proliferation (AID 504749); details: P. falciparum in erythrocytes, SYBR Green DNA, 72 h; series mostly up to 28.7 µM
# Method in brief: as §1
# SC27B = experiment: as above; details: P. falciparum in erythrocytes, SYBR Green DNA, 72 h; series mostly up to 28.7 µM
# Method in brief: as §1
# HEK293T = experiment: qHTS assay to identify novel small-molecules to repurpose for Merkel cell carcinoma treatment (AID 1296009); details: MCC and control cell lines, CellTiter-Glo viability, 72 h; at 44.8 µM (top of the series) unless noted
# Method in brief: as §3
# Note: nearly all actives have a fitted effect of over 60% in size.
# Potency is the fitted concentration of half-maximal effect.
structure (smiles),measurement,setting,value
CC[C@@]1(O)C(=O)OCc2c1cc1n(c2=O)Cc2cc3c(CN(C)C)c(O)ccc3nc2-1,Potency,P93_24,4.47 µM (active)
same,Potency,P94_40,2.82 µM (active)
same,Potency,PC15,inactive
same,Potency,PC49,inactive
same,Potency,TAB109,6.31 µM (active)
same,Potency,TAB113,4.47 µM (active)
same,Potency,TAB165,3.55 µM (active)
same,Potency,W2,5.36 µM (active)
same,Potency,CRL-7250,7.5 µM (active) and 14.8 µM (active) and 6.51 µM (active)
same,Potency,HEK293,372 nM (active) and 517 nM (active)
same,Potency,HaCat [1],1.05 µM (active) and 1.46 µM (active)
same,Potency,KB-3-1,5.9 µM (active) and 3.26 µM (active)
same,Potency,NIH3T3,1.68 µM (active) and 1.32 µM (active) and 2.06 µM (active)
same,Potency,MCC-13,94.4 nM (active) and 132 nM (active)
same,Potency,MCC-26,94.4 nM (active) and 418 nM (active)
Clc1ccc2c(c1)C(N1CCNCC1)=Nc1ccccc1O2,Potency,PC26,inactive
same,Potency,PC49,inactive
same,Potency,W2,5.36 µM (active)
same,max response,CRL-7250,-6.06% and -6.64% and -8.49%
same,Potency,HEK293,20.6 µM (active)
same,outcome,HaCat [1],inactive
same,max response,KB-3-1,6.74% and 1.6%
same,max response,NIH3T3,4.64% and 1.82% and -2.71%
same,outcome,HACAT [2],inactive
same,Potency,MCC-13,inactive
same,Potency,MCC-26,inactive
O=c1c(-c2ccc(O)cc2)coc2cc(O)cc(O)c12,Potency,P93_24,inactive
same,Potency,P94_40,inactive
same,Potency,PAD,inactive
same,Potency,PC15,inactive
same,Potency,PC49,inactive
same,Potency,SC27B,inactive
same,Potency,TAB109,inactive
same,Potency,TAB113,inactive
same,Potency,TAB165,inactive
same,max response,CRL-7250,4.48%
same,max response,HEK293,-3.7%
same,max response,HaCat [1],0.82%
same,outcome,HaCat [1],inactive
same,max response,KB-3-1,32.1%
same,outcome,KB-3-1,inactive
same,max response,NIH3T3,-9.8% and -21.1%
same,outcome,HACAT [2],inactive
same,Potency,MCC-13,inactive
same,Potency,MCC-26,inactive
CCN1CCCC1CNC(=O)c1cc(S(=O)(=O)CC)c(N)cc1OC (stereo unspecified),outcome,CRL-7250,inactive
same,max response,HEK293,-9.52% and 2.43%
same,max response,HaCat [1],-3.32%
same,outcome,HaCat [1],inactive
same,max response,KB-3-1,8.59%
same,max response,NIH3T3,4.99%
same,outcome,NIH3T3,inactive
same,outcome,HACAT [2],inactive
same,Potency,MCC-13,inactive
same,Potency,MCC-26,inactive
Fc1ccc([C@@H]2CCNC[C@H]2COc2ccc3c(c2)OCO3)cc1,max response,CRL-7250,-5.94%
same,max response,HEK293,-24.9%
same,outcome,HaCat [1],inactive
same,max response,NIH3T3,-13.3%
same,outcome,HACAT [2],inactive
same,Potency,MCC-13,inactive
same,Potency,MCC-26,inactive
CN(Cc1cnc2nc(N)nc(N)c2n1)c1ccc(C(=O)N[C@@H](CCC(=O)O)C(=O)O)cc1,Potency,P94_40,0.178 µM (active)
same,Potency,PC15,0.224 µM (active)
same,Potency,PC26,inactive
same,Potency,PC49,0.178 µM (active)
same,Potency,SC27B,0.178 µM (active)
same,Potency,TAB109,inactive
same,Potency,TAB165,inactive
same,Potency,CRL-7250,119 nM (active)
same,Potency,HEK293,29.9 nM (active) and 33.2 nM (active)
same,Potency,HaCat [1],418 nM (active)
same,Potency,KB-3-1,37.2 nM (active)
same,Potency,NIH3T3,266 nM (active) and 332 nM (active)
same,Potency,MCC-26,inactive
CN(C)CCC=C1c2ccccc2C=Cc2ccccc21,Potency,W2,1.2 µM (active)
same,max response,CRL-7250,-6.55%
same,Potency,HEK293,26.4 µM (active)
same,outcome,HaCat [1],inactive
same,max response,KB-3-1,-7.06% and -14.3%
same,max response,NIH3T3,-0.444%
same,outcome,HACAT [2],inactive
same,Potency,MCC-13,inactive
same,Potency,MCC-26,inactive
CN1C2CCC1CC(OC(=O)C(CO)c1ccccc1)C2 (stereo unspecified),max response,CRL-7250,-10.2%
same,max response,HEK293,0.412%
same,outcome,HaCat [1],inactive
same,max response,NIH3T3,-0.822%
same,outcome,HACAT [2],inactive
same,Potency,MCC-13,inactive
same,Potency,MCC-26,inactive
CCCCc1oc2ccccc2c1C(=O)c1cc(I)c(OCCN(CC)CC)c(I)c1,Potency,P93_24,3.55 µM (active)
same,Potency,P94_40,3.55 µM (active)
same,Potency,PAD,6.31 µM (active)
same,Potency,PC15,11.2 µM (active)
same,Potency,PC26,9.53 µM (active)
same,Potency,SC27B,10 µM (active)
same,Potency,TAB109,7.08 µM (active)
same,Potency,TAB113,12.6 µM (active)
same,Potency,TAB165,3.16 µM (active)
same,Potency,W2,4.26 µM (active)
same,max response,CRL-7250,-7.04% and -18.2%
same,Potency,HEK293,23.5 µM (active)
same,outcome,HaCat [1],inactive
same,max response,NIH3T3,-21.3% and -20.5%
same,outcome,HACAT [2],inactive
same,Potency,MCC-13,inactive
same,Potency,MCC-26,inactive
CN(CCOc1ccc(NS(C)(=O)=O)cc1)CCc1ccc(NS(C)(=O)=O)cc1,Potency,P94_40,inactive
same,Potency,PAD,inactive
same,Potency,PC15,inactive
same,Potency,PC26,inactive
same,Potency,PC49,inactive
same,Potency,SC27B,inactive
same,Potency,TAB109,inactive
same,Potency,TAB113,inactive
same,Potency,TAB165,inactive
same,Potency,W2,inactive
same,outcome,CRL-7250,inactive
same,outcome,HEK293,inactive
same,max response,HaCat [1],2.47%
same,outcome,HaCat [1],inactive
same,outcome,NIH3T3,inactive
same,outcome,HACAT [2],inactive
same,outcome,HEK293T,inactive
same,Potency,MCC-13,inactive
same,Potency,MCC-26,inactive
NS(=O)(=O)c1cc2c(cc1Cl)NCNS2(=O)=O,Potency,P93_24,inactive
same,Potency,P94_40,inactive
same,Potency,PAD,inactive
same,Potency,PC15,inactive
same,Potency,PC26,inactive
same,Potency,PC49,inactive
same,Potency,SC27B,inactive
same,Potency,TAB109,inactive
same,Potency,TAB113,inactive
same,Potency,TAB165,inactive
same,Potency,W2,inactive
same,outcome,CRL-7250,inactive
same,outcome,HEK293,inactive
same,max response,HaCat [1],0.753%
same,outcome,HaCat [1],inactive
same,max response,KB-3-1,23% and 9.86%
same,max response,NIH3T3,-2.86% and -1.17%
same,outcome,HACAT [2],inactive
same,outcome,HEK293T,inactive
same,Potency,MCC-13,inactive
same,Potency,MCC-26,inactive
CS(=O)(=O)CCNCc1ccc(-c2ccc3ncnc(Nc4ccc(OCc5cccc(F)c5)c(Cl)c4)c3c2)o1,Potency,P93_24,inactive
same,Potency,P94_40,inactive
same,Potency,PAD,inactive
same,Potency,PC15,inactive
same,Potency,PC26,inactive
same,Potency,PC49,inactive
same,Potency,SC27B,inactive
same,Potency,TAB109,inactive
same,Potency,TAB113,inactive
same,Potency,TAB165,inactive
same,Potency,W2,inactive
same,outcome,CRL-7250,inactive
same,Potency,HEK293,4.18 µM (active) and 6.68 µM (active) and 9.2 µM (active)
same,Potency,HaCat [1],46.9 nM (active) and 266 nM (active)
same,max response,KB-3-1,0.0192%
same,max response,NIH3T3,-52.4%
same,Potency,MCC-13,inactive
same,Potency,MCC-26,inactive
